A selection: hits, their analogues and other compounds. The true share with any hit is near 3.6%.
Wnt bcat act: Wnt/beta-catenin pathway activators, primary screen, cell-based, plate reader, single point; Wnt/beta-catenin reporter cell assay, activator; activation, % at 9.35 µM; 300,000 tested, 1.2% active; in the data active = activation above about 30%, passing the limit was not always enough
A3G deaminase: APOBEC3G DNA deaminase inhibitors, primary screen, biochemical, fluorescence, single-stranded DNA substrate, uHTS; recombinant A3G, ssDNA deamination FAM/TAMRA fluorescence; inhibition, % at 20 µM; 330,000 tested, 0.28% active; AID 493012, 2011;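 active = inhibition of at least 40% at 20 µM, with no more than 30% in the related APOBEC3A deaminase screen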
PHOSPHO1 block: PubChem AID 1565; 290,000 tested, 1.1% active; Phosphoethanolamine/phosphocholine phosphatase (Homo sapiens), Q8TCT1; recombinant PHOSPHO1, absorbance phosphatase assay; inhibition, % at 13.3 µM; in the data active = inhibition above about 60%
Target sequence (Q8TCT1 whole entry, looked up): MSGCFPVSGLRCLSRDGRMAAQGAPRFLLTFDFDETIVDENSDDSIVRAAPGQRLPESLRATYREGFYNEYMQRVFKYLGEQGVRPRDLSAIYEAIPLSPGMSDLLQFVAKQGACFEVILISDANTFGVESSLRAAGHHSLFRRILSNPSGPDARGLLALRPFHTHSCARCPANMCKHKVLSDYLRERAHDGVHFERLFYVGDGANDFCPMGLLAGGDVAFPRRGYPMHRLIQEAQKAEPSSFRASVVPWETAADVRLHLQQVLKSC
APOBEC3A inh: APOBEC3A ssDNA deaminase inhibitors, primary screen, selectivity assay for APOBEC3G inhibitor project, biochemical, FAM/TAMRA oligo cleavage fluorescence. DNA dC->dU-editing enzyme APOBEC-3A (Homo sapiens), P31941. 330,000 tested, 0.41% active. recombinant A3A, FAM/TAMRA ssDNA deamination fluorescence. inhibition, % at 20 µM;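 active = at least 40% inhibition at 20 µM here, with at most 30% in a related deaminase screen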
esBAF inh: Bmi1 luciferase reporter increase in mESCs, primary screen, esBAF inhibitor project, mouse ES cells, Bmi1 luciferase knock-in, single point; 24 h; 100% = twice the neutral-well signal; reporter increase, % at 12.5 µM; 350,000 tested, 2% active; AID 602393, 2012; in the data active = activation above about 40%;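 note: a rise in the Bmi1 reporter signal indicates esBAF inhibition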
MITF TRPM1 HTS: activators of MITF-driven TRPM1 promoter reporter, primary screen, cell-based, SK-MEL-5, luciferase, single point; SK-MEL-5 TRPM1-promoter luciferase, 24 h; % of positive control, neutral wells = 0; activation, % at 12.5 µM; 300,000 tested, 0.75% active; AID 588334, 2011;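 active = mean activation of at least 80% with every replicate also reaching 80%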
Hits are given with their value; 0 = inactive; ? = inconclusive; - = not tested or not shown.

SMILES	Wnt bcat act	A3G deaminase	PHOSPHO1 block	APOBEC3A inh	esBAF inh	MITF TRPM1 HTS
O=C(COc1ccccc1Cl)NC(=O)NC1CCCC1	-	0	0	0	0	97
Cc1sc2nc(-c3cccnc3)nc(Cl)c2c1-c1ccccc1	0	0	0	0	57.6	0
CN(C)/C=C1/N=C(c2ccccc2)OC1=O	0	0	0	0	0	-
C[C@@H]1CN([C@@H](C)CO)S(=O)(=O)c2ccc(C#CC(C)(C)O)cc2O[C@@H]1CN(C)C(=O)CN(C)C	-	-	-	-	0	-
COC(=O)C1CCN(S(=O)(=O)c2c(C)n(C)c(=O)n(C)c2=O)CC1	48	0	0	0	0	0
O=C(Nc1nnc(Cc2ccc(Cl)cc2)s1)c1cccs1	-	0	0	0	0	-
Cc1cc(C)c(C#N)c(SCC(=O)Nc2cc(C)on2)n1	0	0	-	0	82	?
C[C@H]1CN([C@@H](C)CO)C(=O)c2cc(-c3ccc(F)cc3)cnc2O[C@@H]1CN(C)Cc1cncnc1	-	-	-	-	0	-
Cc1ccc(C=NNc2ccc([N+](=O)[O-])cn2)cc1	0	-	-	-	-	122.2
CCCN(C)C[C@H]1OCCCC[C@@H](C)Oc2ccc(NS(=O)(=O)c3cn(C)cn3)cc2C(=O)N([C@@H](C)CO)C[C@@H]1C	-	-	-	-	0	-
O=C(Nc1ccc2c(c1)[C@H]1C[C@@H](CC(=O)N3CCCCC3)O[C@@H](CO)[C@H]1O2)NC1CCCC1	-	-	-	-	0	-
COc1ccc(CN(C(=O)c2cc3ccccc3oc2=O)C2CCS(=O)(=O)C2)cc1OC (stereo unspecified)	0	0	0	0	61.9	0
COc1ccc(C)c2sc(=NC(=O)c3ccccc3)n(C)c12	?	0	0	0	51	-
CC(c1ccccc1)n1c(Cn2ncc3ccccc3c2=O)n[nH]c1=S (stereo unspecified)	0	0	0	0	0	0
Cc1ccc(S(=O)(=O)Nc2ccc3c(c2)C(=O)N([C@@H](C)CO)C[C@H](C)[C@@H](CN(C)S(=O)(=O)c2ccc(C)cc2)OCCCC[C@H](C)O3)cc1	-	-	-	-	0	-
CCOC(=O)C1=NN(c2ccc(Cl)cc2)C(=O)C1	65	0	0	0	-	145
Oc1ccccc1-c1cc(-c2ccccc2)n[nH]1	53	0	-	0	0	0
CC(=O)Nc1ccc2c(=O)n(-c3ccccc3)sc2c1	0	-	-	-	0	-
CCOc1cc2c(C#N)c(N3CCCCC3)nc(N)c2c(N)n1	-	0	0	0	54.5	0
Cc1ccc(S(=O)(=O)N[C@@H]2CC[C@@H](CCn3cc(-c4cccnc4)nn3)O[C@@H]2CO)cc1	-	-	-	-	0	-
Cn1c2ccccc2c(=O)c2c(=O)n(-c3ccc(F)cc3)c(-c3cccs3)nc21	51.4	0	0	0	-	0
CCc1cccc(NC(=O)C2CCCN(c3ncnc4c3nc3n4CCCCC3)C2)c1 (stereo unspecified)	0	0	62.9	0	0	0
COCCCNc1nc2c(c(=O)[nH]c(=O)n2C)n1CC(O)COc1ccccc1 (stereo unspecified)	-	0	92	0	0	-
O=C(OCC(=O)N1CCCCCC1)c1ccccc1Br	0	0	-	0	54	0
C[C@H]1CN([C@@H](C)CO)C(=O)Cc2cc(NC(=O)Nc3cccc4ccccc34)ccc2O[C@@H]1CN(C)Cc1ccc(-c2ccccc2)cc1	-	-	-	-	0	-
SMILES	Wnt bcat act	A3G deaminase	PHOSPHO1 block	APOBEC3A inh	esBAF inh	MITF TRPM1 HTS
Oc1ccc(-c2cn3ccccc3n2)cc1	38.5	0	0	0	0	0
O=C(Nc1nc(-c2ccccc2)cs1)c1cccc([N+](=O)[O-])c1	-	0	0	0	61.3	0
C[C@@H]1CN([C@@H](C)CO)C(=O)c2cc(NC(=O)Cn3cnnn3)ccc2O[C@@H]1CN(C)Cc1ccccc1	-	-	-	-	0	-
Cc1ccc(Nc2nc(/N=C/NO)n[nH]2)cc1C	0	0	65	0	0	0
O=C(Nc1ccccc1)Nc1ccc(F)cc1F	48	0	0	0	-	0
Cc1ccc(Nc2cc(C)nc(-c3ccccc3O)n2)cc1	42	0	0	0	53	-
